Screening results as filed in PubChem.
DUSP3 inh – blocks human VHR1 dual specificity phosphatase; P51452; recombinant VHR phosphatase, pNPP absorbance; inhibition, % at 13.3 µM; 290,000 tested, 0.52% active; AID 1654; in the data active = inhibition above about 50%
Target sequence (P51452 whole entry, looked up): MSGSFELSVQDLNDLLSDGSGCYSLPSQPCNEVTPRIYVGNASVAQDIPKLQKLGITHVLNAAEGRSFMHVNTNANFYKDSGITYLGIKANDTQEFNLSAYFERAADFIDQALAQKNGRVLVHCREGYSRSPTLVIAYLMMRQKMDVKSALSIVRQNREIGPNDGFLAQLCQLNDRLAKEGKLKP
TcdB GH inh – TcdB glycohydrolase inhibition | TcdB glycohydrolase enzymatic assay, plate reader | AID 652162 | 350,000 tested, 0.24% active | inhibition, % at 9.99 µM | P18177; in the data active = inhibition above about 10%
Vc quorum ag-1 – inducers of Vibrio cholerae quorum light production without autoinducers; V. cholerae BH1578 lux reporter, luminescence, 6 h; 350,000 tested, 0.16% active; activation, % at 18.7 µM; in the data active = activation mostly above about 9.7%, no sharp cut-off
Yp Topo-I inh – blocks Yersinia pestis topoisomerase I activity; activity, % at 10 µM; AID 504884; 360,000 tested, 0.064% active; Y. pestis Topo-I cleavage product accumulation, plate reader; in the data active = activity above about 50%, passing the limit was not always enough
BioA inh – BioA (M. tuberculosis) enzyme inhibition; inhibition, % at 9.99 µM; 360,000 tested, 0.096% active; AID 602481; purified M. tuberculosis BioA enzyme, plate reader; in the data active = inhibition above about 40%
Vc quorum ag-2 – quorum light induction in BH1578 reporter strain; shares compounds with Vc quorum ag-1; activation, % at 50 µM; V. cholerae BH1578 lux reporter, luminescence, 6 h; 620 tested, under 10 active; call rule not given here
Hits are given with their value. The list is not random: actives were taken first. Their share in the collection is about 0.73%.

What do the screens show for `COc1cccc(NC(=O)N(C)C[C@@H]2OCc3ccccc3-c3ccccc3C(=O)N([C@@H](C)CO)C[C@@H]2C)c1`?
TcdB GH inh: inactive; BioA inh: inactive

How did O=C(COC(=O)CNC(=O)c1ccco1)NCCN1C(=O)CSC1=O do in these assays?
DUSP3 inh: inactive; Vc quorum ag-1: inactive; Yp Topo-I inh: inactive; BioA inh: inactive; Vc quorum ag-2: inactive

What do the screens show for `Cc1ccc(S(=O)(=O)Nc2ccc3c(c2)C(=O)N([C@@H](C)CO)C[C@@H](C)[C@H](CN(C)C(=O)c2ccccc2)OCCCC[C@@H](C)O3)cc1`?
TcdB GH inh: inactive; BioA inh: inactive

Results for CC(C)C#Cc1cnc2c(c1)C(=O)N([C@H](C)CO)C[C@@H](C)[C@H](CN(C)C(=O)Nc1ccccc1)O2 ?
TcdB GH inh: inactive; BioA inh: inactive

How did CCOc1ccc(Nc2nc3c(c(=O)[nH]2)CCCC3)cc1 do in these assays?
DUSP3 inh: inactive; Vc quorum ag-1: 145; Yp Topo-I inh: inactive; Vc quorum ag-2: inactive

How did CCOc1ccc(C(C(=O)NC2CCCCC2)N(C(=O)c2ccccn2)c2cccnc2)cc1 (stereo not drawn) do in these assays?
DUSP3 inh: inactive; TcdB GH inh: inactive; Vc quorum ag-1: inactive; Yp Topo-I inh: inactive

Results for O=C(NCc1cccnc1)c1ccc(N2CCOCC2)c([N+](=O)[O-])c1 ?
DUSP3 inh: inactive; TcdB GH inh: inactive; Vc quorum ag-1: inactive; Yp Topo-I inh: inactive

Results for COc1ccc(-c2noc(CCC(=O)N3CCN(c4cccc(C(F)(F)F)c4)CC3)n2)cc1 ?
DUSP3 inh: inactive; Vc quorum ag-1: 25; Yp Topo-I inh: inactive; BioA inh: inactive; Vc quorum ag-2: inactive

Results for C[C@@H]1CCCCO[C@@H](CN(C)Cc2ccncc2)[C@@H](C)CN([C@H](C)CO)C(=O)c2cc(NC(=O)c3ccncc3)ccc2O1 ?
TcdB GH inh: inactive; BioA inh: inactive

Results for COc1ccc(CNC(=O)C[C@H]2C=C[C@@H](NC(=O)c3ccc4c(c3)OCO4)[C@@H](CO)O2)cc1 ?
TcdB GH inh: inactive

How did COc1cccc(NC(=O)C2CC(=O)OC23CCOC(C)(C)C3)c1 (stereo not drawn) do in these assays?
DUSP3 inh: inactive; Vc quorum ag-1: inactive; Yp Topo-I inh: inactive; BioA inh: inactive; Vc quorum ag-2: inactive

What do the screens show for `C[C@@H]1CN([C@H](C)CO)C(=O)Cc2cc(NC(=O)Nc3ccc4c(c3)OCO4)ccc2O[C@H]1CN(C)C(=O)Nc1cccc2ccccc12`?
TcdB GH inh: inactive; BioA inh: inactive

Results for COC(=O)c1cc(NC(=O)C2CC=CCC2C(=O)O)cc(C(=O)OC)c1 (stereo not drawn) ?
DUSP3 inh: inactive; Vc quorum ag-1: 7.6; Yp Topo-I inh: inactive; BioA inh: inactive; Vc quorum ag-2: inactive

What do the screens show for `O=C(CCc1nc(-c2ccccc2)no1)N1CCCC1`?
DUSP3 inh: inactive; Vc quorum ag-1: 313; Yp Topo-I inh: inactive; BioA inh: inactive; Vc quorum ag-2: inactive

Results for O=C(Nc1cc(F)ccc1F)N[C@H]1CC[C@H](CCn2cc(C3CC3)nn2)O[C@H]1CO ?
TcdB GH inh: inactive; BioA inh: inactive

Results for COc1ccc(NS(=O)(=O)c2cccc(C(=O)N3CCCC(C)C3)c2)cc1 (stereo not drawn) ?
TcdB GH inh: inactive; Vc quorum ag-1: inactive; Yp Topo-I inh: inactive; BioA inh: inactive; Vc quorum ag-2: inactive

What do the screens show for `CCOC(=O)C1=C(C)NC(=O)NC1c1ccc(-c2ccc(Cl)cc2)o1` (stereo not drawn)?
DUSP3 inh: inactive; TcdB GH inh: inactive; Vc quorum ag-1: inactive; Yp Topo-I inh: inactive

How did Cc1cc(NC(=O)COC(=O)CC2CCCC2)c([N+](=O)[O-])cc1C do in these assays?
DUSP3 inh: inactive; TcdB GH inh: inactive; Vc quorum ag-1: inactive; Yp Topo-I inh: inactive; BioA inh: inactive

What do the screens show for `O=C(C[C@H]1C[C@H]2c3cc(NC(=O)c4cccnc4)ccc3O[C@H]2[C@H](CO)O1)NCc1ccccc1`?
TcdB GH inh: inactive; BioA inh: inactive

Results for Cc1noc(C)c1NC(=O)Nc1cccc2c1O[C@@H](CN(C)C(=O)Nc1ccccc1)[C@@H](C)CN([C@H](C)CO)C2=O ?
TcdB GH inh: inactive; BioA inh: inactive

Results for COc1ccc2c3c(n(C)c2c1)[C@H](CO)N(Cc1cc(F)ccc1F)CC31CN(C(C)=O)C1 ?
TcdB GH inh: inactive

Results for CCCOC(=O)c1ccc(NC(=O)C2CCCO2)cc1 (stereo not drawn) ?
DUSP3 inh: inactive; Vc quorum ag-1: 17; Yp Topo-I inh: inactive; BioA inh: inactive; Vc quorum ag-2: inactive
